# ADAM10 inh – human ADAM10 inhibitors, primary screen, biochemical, QFRET, HTS; 370,000 compounds, 0.62% hits; Disintegrin and metalloproteinase domain-containing protein 10 (Homo sapiens), O14672; AID 720582, 2013; recombinant ADAM10, EDANS/DABCYL FRET peptide cleavage, 3 h; inhibition, % at 7 µM;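 active means inhibition above a per-campaign cutoff equal to the mean of compounds falling between control-based bounds plus 3 SD, cut at about 20% in these data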;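 further: 0% = DMSO wells while the 100% control is not disclosed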
# Target sequence (O14672 214-748 limits assumed): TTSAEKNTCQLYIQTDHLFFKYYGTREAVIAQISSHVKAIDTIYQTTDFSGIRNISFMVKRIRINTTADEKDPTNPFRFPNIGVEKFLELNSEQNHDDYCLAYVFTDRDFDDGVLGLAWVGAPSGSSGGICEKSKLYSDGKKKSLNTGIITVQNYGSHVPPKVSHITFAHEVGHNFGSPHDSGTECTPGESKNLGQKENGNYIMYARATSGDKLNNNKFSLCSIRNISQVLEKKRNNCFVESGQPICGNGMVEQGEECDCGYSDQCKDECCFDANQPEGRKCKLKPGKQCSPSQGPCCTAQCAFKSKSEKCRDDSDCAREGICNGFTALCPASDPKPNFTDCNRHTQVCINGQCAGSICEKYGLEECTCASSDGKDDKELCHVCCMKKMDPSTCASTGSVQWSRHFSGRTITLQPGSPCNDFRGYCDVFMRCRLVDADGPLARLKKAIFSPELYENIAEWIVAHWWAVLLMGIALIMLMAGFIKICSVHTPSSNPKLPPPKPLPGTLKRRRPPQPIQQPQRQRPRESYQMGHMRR
# MPTP block – mitochondrial permeability transition pore inhibitors, primary screen, biochemical, isolated mouse mitochondria, absorbance; Ca2+ swelling absorbance, 30 min; inhibition, % at 10 µM; 360,000 compounds, 1.4% hits; AID 602449, 2012;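 active means inhibition of 50% or more, scaled per plate between neutral and stimulator controls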;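 further: 0% = DMSO wells given calcium and 100% = 1 mM EGTA wells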
# proKLK7 act – proKLK7 zymogen activators, primary screen, biochemical, fluorescence intensity; activation, % at 7 µM; 370,000 compounds, 0.9% hits; Kallikrein-7 (Homo sapiens), P49862; purified proKLK7, EDANS-DABCYL substrate fluorescence; 100% is mature enzyme control, 0% vehicle;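 active means activation above the mean of all tested compounds plus 3 SD, computed per campaign excluding outliers beyond control limits, cut at about 13% in these data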
# ADAM17 inh – ADAM17 inhibitors, primary screen, biochemical, QFRET; 370,000 compounds, 0.83% hits; recombinant ADAM17, EDANS/DABCYL FRET peptide cleavage; inhibition, % at 6.95 µM; Disintegrin and metalloproteinase domain-containing protein 17 (Homo sapiens), P78536;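 active means inhibition above the mean of compounds lying between control limits plus 3 SD, set per campaign, cut at about 8.5% in these data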;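 further: 0% = DMSO-only wells as the low control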
# rCAG RNA binder – binders of r(CAG) RNA repeats, primary screen, biochemical, fluorescence. inhibition, % at 3 µM. 370,000 compounds, 1.3% hits. r(CAG) RNA repeat, TO-PRO-1 dye displacement fluorescence;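 active means inhibition above the plate cutoff, the mean of all test compounds on that plate plus 3 SD, cut at about 35% in these data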;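 further: 0% = DMSO alone and 100% = 100 µM mitoxantrone as full dye displacement; higher means more dye released from RNA so lower well fluorescence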
# DSG3 Ab inh – inhibitors of pemphigus antibody binding to DSG3, primary screen, biochemical, bead-based, flow cytometry, scFv-GFP. Desmoglein-3 (Homo sapiens), P32926. 310,000 compounds, 0.48% hits. AID 588358, 2011. DSG3-coupled beads, scFv-anti-DSG3-GFP binding; hits give low values. binding (percent of control), % at 10 µM;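 active means binding more than 3 SD below its plate's average and above zero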;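 further: hits lower antibody fragment binding to DSG3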
# ADAM10 confirm – human ADAM10 inhibitors, confirmation, biochemical, QFRET, triplicate | shares compounds with ADAM10 inh | ADAM10 QFRET peptide cleavage, EDANS fluorescence | inhibition, % at 6.95 µM | 2,100 compounds, 1% hits;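 active means inhibition above about 20% chosen separately for each screening run, limit read from the data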;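 further: 0% = DMSO wells and 100% = marimastat wells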
# ADAM17 counter – ADAM17 inhibitors, counter-screen for ADAM10 exosite inhibitor project, biochemical, QFRET, high throughput | shares compounds with ADAM10 inh | ADAM17 QFRET peptide cleavage, EDANS fluorescence | inhibition, % at 6.95 µM | 2,100 compounds, 0.5% hits;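 active means mean triplicate inhibition above the solvent-only control wells' mean plus 3 SD, cut at about 12% in these data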;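 further: 0% = DMSO wells and 100% = marimastat wells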
# ADAM10 ctr – ADAM10 inhibitors, counter-screen for ADAM17 exosite inhibitor project, biochemical, FRET, human ADAM10; shares compounds with ADAM17 inh; inhibition, % at 6.95 µM; 2,900 compounds, 47% hits; recombinant ADAM10, EDANS/DABCYL FRET peptide cleavage, 3 h;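 active means mean inhibition over the triplicate runs exceeds the activity threshold set in the earlier primary screen, cut at about 20% in these data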;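 further: 0% = DMSO wells and 100% = marimastat wells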
# ADAM17 confirm – ADAM17 inhibitors, hit retest, confirmation, biochemical, QFRET peptide cleavage; shares compounds with ADAM17 inh; recombinant ADAM17, EDANS/DABCYL QFRET peptide cleavage; inhibition, % at 6.95 µM; 2,900 compounds, 65% hits; AID 743257, 2014;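 active means mean inhibition across replicates above the hit cutoff set in the primary screen, cut at about 8.5% in these data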;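 further: 0% = DMSO wells and 100% = marimastat wells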
# The depositor's hits bear a star; x = not tested or not shown. Compounds with a hit are over-represented: about 4.7% of the library has one in this group of screens.
SMILES,ADAM10 inh,MPTP block,proKLK7 act,ADAM17 inh,rCAG RNA binder,DSG3 Ab inh,ADAM10 confirm,ADAM17 counter,ADAM10 ctr,ADAM17 confirm
COC(=O)c1ccc(NC(=O)C2CC(=O)N(c3cc(C)ccc3C)C2)cc1 (stereo not given),0,-1,0,-2,-4,101,x,x,x,x
COC(=O)C1=C(C)N(C)C(=NCc2ccccc2)NC1c1cccc(Cl)c1 (stereo not given),-13,x,-1,-4,9,x,x,x,x,x
COc1ccc(/C=N/OC/C(O)=C(\C#N)c2nc3ccccc3[nH]2)cc1,3,3,0,-1,3,97,x,x,x,x
COc1ccc(S[C@]2(C(=O)N3CCN(c4ncccn4)CC3)CC(=O)N[C@@H]2c2ccc(OC)cc2)cc1,2,x,1,0,6,x,x,x,x,x
O=C(Nc1ccc(C(F)(F)F)cc1)C1CCCCN1S(=O)(=O)c1ccccc1 (stereo not given),28*,8,0,10*,0,95,4,1,15,7
COc1ccc(NC(=O)C(Sc2nnc(-c3ccncc3)n2-c2ccccc2C)c2ccccc2)cc1Cl (stereo not given),28*,0,0,15*,10,99,7,2,30*,15*
O=C(NCc1ccc(Cl)c(Cl)c1)c1cc(C2CCCCN2C(=O)CCc2ccccc2)on1 (stereo not given),25*,2,1,9.2*,4,x,5,1,18,10*
Cc1cc(C)cc(-n2ncc3c2CCCC3NC(=O)c2cc(C)n(C)n2)c1 (stereo not given),6,1,-1,1,-6,108,x,x,x,x
O=C(CSc1nnc(-c2ccc(Cl)cc2)n1-c1ccccc1)NN=Cc1c[nH]c2ccccc12,29*,x,0,16*,13,x,8,2,42*,18*
COc1ccc(C(=O)Nc2ccc3c(c2)C(=O)N(C)[C@H]2CC[C@H](CC(=O)NCC4CC4)O[C@@H]2CO3)cc1,0,x,0,-7,3,x,x,x,x,x
COc1ccc(NC(=O)COC(=O)CCCOc2ccc(Cl)cc2Cl)cc1,24*,1,1,10*,4,101,7,2,19,8
O=C(Nc1ccc(C(F)(F)F)cc1[N+](=O)[O-])O[C@H]1[C@H](Cc2ccccc2)NS(=O)(=O)[C@H]2C[C@@H]3C=C[C@]12O3,29*,2,0,14*,6,96,3,0,11,5
Cc1cc(S(=O)(=O)Nc2nc(CN3CCOCC3)nc3sc4c(c23)CCCC4)ccc1F,-18,1,-2,-9,30,105,x,x,x,x
O=C(Nc1ccn(CCCNC2CCN(Cc3ccccc3)CC2)c(=O)n1)OCc1ccccc1,-8,0,-1,-3,6,109,x,x,x,x
C=CC[C@H](CC(=O)N(CCO)Cc1ccccc1)C(=O)N[C@H](COC(=O)[C@@H](CC=C)Cc1ccc(F)cc1)Cc1c[nH]c2ccccc12,27*,2,2,15*,12,97,8,3,41*,23*
CCn1cc(C(=O)NCC2CCCO2)c2cc(OC)c(OC)cc2c1=O (stereo not given),-11,0,0,-3,-2,100,x,x,x,x
COc1cc(Nc2nc3ccccc3nc2NS(=O)(=O)c2ccc([N+](=O)[O-])cc2)cc(OC)c1OC,-8,4,-1,-6,6,96,x,x,x,x
O=C1/C(=C\c2ccco2)SC(=S)N1Cc1ccccc1,7,3,0,1,26,93,x,x,x,x
O=C(c1ccc(C(F)(F)F)cc1)N1CCC(=O)N([C@H](COCc2ccc(C(F)(F)F)cc2)Cc2ccccc2)CC1,28*,0,0,12*,4,x,8,2,28*,16*
C[C@H](O)[C@@H]1C(=O)N2CCc3c([nH]c4c(-c5ccccc5)cccc34)[C@@H]2C[C@@H]1N(C)C(=O)c1ccccc1F,-17,x,2,-3,7,x,x,x,x,x
CCCCC[C@@H](C)N1C[C@@H](COCc2ccccc2)Oc2cc(N3CCC[C@H]3C(N)=O)ccc2S1(=O)=O,28*,1,0,16*,5,x,10,3,22*,14*
CC(=O)Oc1c(C)c(OC(C)=O)c2c(c1C(C)=O)OC1CC(=O)C(C(C)=O)=C(O)C21C (stereo not given),7,1,0,-2,9,94,x,x,x,x
COc1ccc(OC)c(NC(=O)C2C3C=CC(C3)C2C(=O)NCc2ccccn2)c1 (stereo not given),30*,2,0,9.6*,-2,106,-1,-1,3,8
CCCCNS(=O)(=O)c1ccc2nc(SCC(=O)Nc3ccccc3)[nH]c2c1,23*,7,0,9.1*,9,110,3,-1,10,3
Cc1ccc2nc(N3CCN(c4ccccc4)CC3)c(C=O)c(=O)n2c1,4,0,1,-2,-5,100,x,x,x,x
COc1ccc(NC(=O)COC(=O)c2c3c(nc4ccccc24)CCCC3)cc1Cl,23*,-3,0,12*,12,100,4,3,30*,19*
Cc1cccn2c(=O)c3cc(C(=O)N4COCC4(C)C)n(Cc4ccccc4)c3nc12,-102,3,-5,-40,-3,93,x,x,x,x
Cc1ccc(NC(=O)CSc2nc(N)cc(=O)[nH]2)cc1S(=O)(=O)N1CCCCC1,4,0,1,-1,10,99,x,x,x,x
